For 14 molecules, composite z-score and z-score results are on record in PubChem BioAssay.

Calls of active or inactive are those of the source.

The nature of assay [1]: anti-His antibody binders, primary screen, artefact control for SMM control protein annotation, biochemical, small-molecule microarray, 635 nm fluorescence (AID 1128).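 Note: score merges feature fluorescence with signal-to-noise for each printed compound spot.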 The note with it: anti-His Alexa647 antibody binding, higher = more signal.
The test system of assay [2] is Human papillomavirus type 1a E7 protein (residues 1-88). Description: HPV1a E7 small-molecule binders, primary screen, biochemical, small-molecule microarray, residues 1-88, 635 nm (AID 1129). As to conditions: small-molecule microarray binding, fluorescence 635 nm; higher = more signal.
In assay [3] the target is Focal adhesion kinase 1 (Homo sapiens) (UniProt Q05397). Description: small-molecule microarray binders of FAK, primary screen, biochemical, 635/667 nm fluorescence, BSA, DTT (AID 1130).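 Note: composite of spot emission at 667 nm and signal to noise over triplicate slides.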 The note with it: PTK2 binding, 635 nm fluorescence, higher = more signal.
Assay [4] relates to Fibrinogen (Alexa647-labelled). Nature of the assay: fibrinogen binders on compound microarrays, profiling panel, artefact control for SMM control-protein annotation, biochemical, small-molecule microarray, 635/667 nm fluorescence (AID 1131).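 Note: z-score merges 667 nm fluorescence with per-spot signal-to-noise over triplicate slides.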 The note with it: fibrinogen-A647 binding fluorescence, higher = more signal.
Assay [5] addresses Follistatin (Homo sapiens) (UniProt P19883). Nature of the assay: follistatin binders on small-molecule microarrays, primary screen, biochemical, small-molecule microarray, 635/667 nm fluorescence (AID 1132). As to conditions: FST binding, 635 nm fluorescence, higher = more signal.
Assay [6] has as its target Fibroblast growth factor 2 (Homo sapiens) (UniProt P09038). Description: FGF2 binders on small-molecule microarrays, primary screen, biochemical, small-molecule microarray, 635/667 nm fluorescence (AID 1133). As to conditions: small-molecule microarray binding, FGF2, fluorescence 635/667; higher = more signal.
Assay [7] can be described thus: mitochondrial membrane potential change in A549 cells, profiling panel, cell-based, JC-1 fluorescence, basal, 24 h, 100 nL (AID 1138).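 Note: A549 lung adenocarcinoma cells under basal conditions with no added stimulus; test concentration not given here.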 The note with it: higher = more signal.
Assay [8] deals with Lefty1. Description: Lefty1 binders on small-molecule microarrays, primary screen, biochemical, small-molecule microarray, 635/667 nm fluorescence (AID 1139). The note with it: small-molecule microarray binding, fluorescence 635/667; higher = more signal.
The subject of assay [9] is wheat germ agglutinin (Triticum aestivum), Alexa647-labelled. Description: wheat germ agglutinin binders on compound microarrays, profiling panel, artefact control for SMM control-protein annotation, biochemical, small-molecule microarray, 635/667 nm fluorescence (AID 1140).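 Note: score merges 667 nm feature emission with signal to noise over triplicate slides.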 As to conditions: WGA-A647 binding, 635 nm fluorescence, higher = more signal.
Assay [10] concerns the target Luciferin 4-monooxygenase (Photinus pyralis) (UniProt P08659). Description: firefly luciferase enzyme inhibitors, primary screen, biochemical, luminescence, purified enzyme, 2006 set (AID 1141).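 Note: cell-free assay with purified firefly luciferase at 100 ng per well in PBS; test concentration not given here.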 As to conditions: SteadyGlo luminescence, 30 min, higher = more signal, called active from +8 up or from −8 down.

Chain of Fibroblast growth factor 2 (Homo sapiens) (P09038 whole entry, looked up): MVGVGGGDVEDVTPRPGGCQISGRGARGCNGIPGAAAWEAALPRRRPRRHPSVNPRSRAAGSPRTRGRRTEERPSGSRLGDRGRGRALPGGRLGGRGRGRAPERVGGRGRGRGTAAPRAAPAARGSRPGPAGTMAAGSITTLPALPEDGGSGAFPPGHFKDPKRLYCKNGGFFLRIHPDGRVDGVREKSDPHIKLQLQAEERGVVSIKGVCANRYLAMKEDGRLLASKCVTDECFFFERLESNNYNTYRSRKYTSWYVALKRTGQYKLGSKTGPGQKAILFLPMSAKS
Chain of Follistatin (Homo sapiens) (P19883 whole entry, looked up): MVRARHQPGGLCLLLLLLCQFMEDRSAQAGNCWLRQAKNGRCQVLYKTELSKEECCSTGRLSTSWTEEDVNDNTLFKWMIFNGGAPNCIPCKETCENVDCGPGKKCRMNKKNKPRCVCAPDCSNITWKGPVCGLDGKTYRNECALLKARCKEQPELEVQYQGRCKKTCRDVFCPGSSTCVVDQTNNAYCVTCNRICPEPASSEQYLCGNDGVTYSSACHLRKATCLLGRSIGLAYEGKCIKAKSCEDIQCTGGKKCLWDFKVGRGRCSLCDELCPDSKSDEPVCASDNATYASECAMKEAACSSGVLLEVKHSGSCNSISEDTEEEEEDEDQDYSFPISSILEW
Chain of Luciferin 4-monooxygenase (Photinus pyralis) (P08659 whole entry, looked up): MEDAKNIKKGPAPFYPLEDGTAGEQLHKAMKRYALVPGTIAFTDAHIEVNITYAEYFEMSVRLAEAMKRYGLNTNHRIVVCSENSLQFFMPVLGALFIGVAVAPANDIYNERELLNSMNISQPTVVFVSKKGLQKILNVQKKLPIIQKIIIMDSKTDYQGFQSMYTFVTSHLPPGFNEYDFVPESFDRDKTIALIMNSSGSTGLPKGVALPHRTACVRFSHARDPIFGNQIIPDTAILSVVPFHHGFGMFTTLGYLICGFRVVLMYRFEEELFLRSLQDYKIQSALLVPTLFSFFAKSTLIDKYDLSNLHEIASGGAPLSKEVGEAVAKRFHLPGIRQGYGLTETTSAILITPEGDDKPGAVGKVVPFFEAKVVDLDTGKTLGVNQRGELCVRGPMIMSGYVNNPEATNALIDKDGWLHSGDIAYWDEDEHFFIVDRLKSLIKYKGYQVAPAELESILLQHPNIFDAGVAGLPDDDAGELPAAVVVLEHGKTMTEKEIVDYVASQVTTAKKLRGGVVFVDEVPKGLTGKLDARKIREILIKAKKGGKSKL
Chain of Focal adhesion kinase 1 (Homo sapiens) (Q05397 whole entry, looked up): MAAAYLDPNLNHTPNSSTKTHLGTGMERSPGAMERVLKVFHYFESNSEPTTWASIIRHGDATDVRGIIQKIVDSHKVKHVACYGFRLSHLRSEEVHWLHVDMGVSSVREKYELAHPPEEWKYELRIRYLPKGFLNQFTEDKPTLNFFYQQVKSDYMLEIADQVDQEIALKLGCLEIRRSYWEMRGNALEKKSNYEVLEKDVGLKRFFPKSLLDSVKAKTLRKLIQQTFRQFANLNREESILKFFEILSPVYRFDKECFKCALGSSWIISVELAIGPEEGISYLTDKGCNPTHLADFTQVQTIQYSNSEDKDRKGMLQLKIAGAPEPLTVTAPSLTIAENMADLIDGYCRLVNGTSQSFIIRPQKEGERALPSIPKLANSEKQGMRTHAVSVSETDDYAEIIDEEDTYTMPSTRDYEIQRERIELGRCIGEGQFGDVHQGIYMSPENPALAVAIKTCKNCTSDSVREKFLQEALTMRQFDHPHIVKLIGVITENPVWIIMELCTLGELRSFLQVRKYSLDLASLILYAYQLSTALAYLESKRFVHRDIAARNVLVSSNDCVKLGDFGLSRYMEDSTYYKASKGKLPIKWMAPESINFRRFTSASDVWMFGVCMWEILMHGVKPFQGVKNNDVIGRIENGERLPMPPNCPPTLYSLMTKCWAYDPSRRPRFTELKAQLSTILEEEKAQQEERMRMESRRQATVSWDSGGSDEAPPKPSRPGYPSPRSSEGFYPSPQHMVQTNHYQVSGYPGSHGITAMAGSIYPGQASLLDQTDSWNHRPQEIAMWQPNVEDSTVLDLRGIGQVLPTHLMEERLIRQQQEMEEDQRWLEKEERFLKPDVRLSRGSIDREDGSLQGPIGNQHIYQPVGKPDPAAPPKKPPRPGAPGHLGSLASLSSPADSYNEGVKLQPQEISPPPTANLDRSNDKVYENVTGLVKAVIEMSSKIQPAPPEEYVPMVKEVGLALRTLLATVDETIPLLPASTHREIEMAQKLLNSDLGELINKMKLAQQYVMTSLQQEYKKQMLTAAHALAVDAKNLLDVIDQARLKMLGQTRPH

On to `CC(C)(C)N1CC=CC23O[C@@H]4/C=C\CCCOC(=O)C4[C@H]2C(=O)N(CCCCCO)[C@@H]3C1=O` (stereo not given in full), for which the composite z-score in [1] is -1.23; in [2], -0.75; in assay [3] it was -0.716; in [4], -0.865; in [5] it was -1.06; in assay [6], -0.594. Also, the composite z-score in assay [8] was -1.4; in assay [9], -0.408. Besides, the z-score is -0.137 in assay [7] and 0.215 (inactive) in assay [10].

Consider `CC(C)(C)OC(=O)CC[C@@]1(C(=O)NCCN2CCOCC2)N=C(c2ccc(OCCCO)cc2)O[C@@H]1c1ccccc1CN=[N+]=[N-]`, for which the composite z-score in assay [1] is 0.384; in assay [2], 0.372; in assay [3], 0.499; in assay [4], 1.01; in assay [5] it was -0.0674; in assay [6], -0.495. For the same molecule, the results for the composite z-score in assay [8] and in assay [9] were -0.0313 and 0.608, respectively. Also, the z-score is -0.293 in assay [7] and -4.33 (inactive) in [10].

Regarding `CCCC=C(CCC)[C@@H](NC(=O)c1ccc(C(F)(F)F)cc1)c1ccc(C(F)(F)F)cc1`, the composite z-score in assay [1] was 0.549; in assay [2], 1.23; in assay [3], 0.156; in assay [4] it was 1; in assay [5], 0.384; in assay [6], -0.635. Besides, the composite z-score in assay [8] amounted to 0.131; in assay [9], 1.38. The values for the z-score in [7] and in [10] were 2.65 and 2.29 (inactive), respectively.

Take `COC(=O)c1cccc([C@H]2OC(=CC(=O)OC(C)C)C[C@@H](c3cccc(C(=O)OC)c3)O2)c1`: the composite z-score was determined as 1.51 in [1]; 1.24 in assay [2]; 1.09 in assay [3]; 1 in assay [4]; 1.11 in assay [5]; 0.748 in assay [6]. Moreover, the results for the composite z-score in [8] and in [9] were 0.679 and 0.961, respectively. Also, the z-score in [7] was -0.562; in [10], -1.74 (inactive).

As to `C=C(C)[C@@H]1CC=C(C(O)C2C=CC3C(=O)N(c4ccccc4)C(=O)C3N2Nc2ccc([N+](=O)[O-])cc2)CC1` (stereo not given in full), the composite z-score was 0.594 in assay [1]; 1.27 in [2]; 0.0881 in assay [3]; 0.995 in assay [4]; 1.15 in assay [5]; 0.269 in assay [6]. The composite z-score in assay [8] came out at 1.41; in [9], 0.963. The z-score in assay [7] is -1.55; in [10], 0.158 (inactive).

With `CO[C@H]1O[C@H](CO)[C@@H](OC(=O)Nc2ccccc2)[C@H](OC(=O)Nc2ccccc2)[C@H]1OC(=O)Nc1ccccc1`, the composite z-score came out at 2.2 in [1]; 1.26 in [2]; 0.972 in [3]; 1.01 in assay [4]; 0.943 in [5]; 1.02 in assay [6]. The composite z-score in assay [8] is 0.389; in [9] it was 0.791. For the same molecule, the values for the z-score in [7] and in assay [10] were 0.281 and 1.15 (inactive), respectively.

In the case of `CN(C)CCCNC(=O)[C@@]1(Cc2ccccc2I)c2ccccc2C(=O)N(C2CCCCC2)[C@H]1c1ccc(CO)cc1`, the composite z-score in [1] was 0.743; in assay [2], 1.2; in [3], 0.732; in [4], 1.01; in assay [5] it was 0.872; in assay [6], 0.156. Further, the results for the composite z-score in assay [8] and in assay [9] were 0.27 and 1.2, respectively. The z-score was -1.42 in [7] and 0.371 (inactive) in assay [10].

On to `C=CCOC(=O)[C@@H]1[C@H]2C(=O)O[C@H](c3ccccc3)[C@H](c3ccccc3)N2[C@H](c2ccc(OCCOC(=O)[C@H]3C[C@H]4C(=O)NCC(=O)N4[C@H]3c3cccc(OCCO)c3)cc2)[C@@]12C(=O)Nc1ccc(I)cc12`, for which the composite z-score in assay [1] amounted to 2.5; in assay [2], 1.19; in assay [3] it was 0.919; in [4] it was 0.438; in [5], 1.38; in assay [6] it was 1.64. The composite z-score turned out to be 1.34 in [8] and 0.734 in assay [9]. For the same molecule, the figures for the z-score in assay [7] and in assay [10] were -1.09 and -1.06 (inactive), respectively.

Regarding `COC(=O)[C@@]1(Cc2ccc(OC)cc2)[C@H]2c3cc(C(=O)N(C)C)[nH]c3C[C@H]2CN1C(=O)c1ccccc1`, the composite z-score was 0.279 in assay [1]; -0.154 in assay [2]; 0.0999 in assay [3]; 0.804 in assay [4]; -0.205 in assay [5]; -0.738 in [6]. Moreover, the composite z-score was -0.275 in [8] and 0.895 in [9]. Besides, the z-score in [7] is 0.638; in assay [10] it was 0.0806 (inactive).

Turning to `O=C1C[C@@](C(=O)NCc2ccccc2)(c2ccc([N+](=O)[O-])cc2)[C@@H](c2ccc(CO)cc2)N1C1CCCCC1`, the composite z-score in assay [1] amounted to 1.25; in assay [2], 1.15; in [3], 1.02; in assay [4], 0.955; in assay [5], 1.12; in [6], 1.05. Also, the composite z-score in [8] was determined as 0.294; in [9], 0.706. Also, the figures for the z-score in assay [7] and in assay [10] were 0.966 and -0.238 (inactive), respectively.

`COC(=O)C1=CC(CCCO)=CC(c2cccs2)N(Cc2cc3c(cc2Br)OCO3)C=C1C(=O)OC` (stereo not given): the composite z-score in assay [1] came to 2.57; in assay [2], 1.25; in [3] it was 0.87; in [4] it was 0.999; in assay [5] it was 1.08; in assay [6], 1.43. Further, the composite z-score was found to be 0.273 in assay [8] and 1.13 in [9]. In addition, the z-score in assay [7] is 1.33; in assay [10] it was -1.39 (inactive).

Take `COc1cc(CO)cc(I)c1O[C@H]1C=C(C(=O)NCCO)C[C@@H](NC2CCCCCC2)[C@@H]1O`: the composite z-score is 0.34 in assay [1]; 1.14 in assay [2]; -0.433 in assay [3]; 0.794 in assay [4]; 0.931 in assay [5]; 1.01 in assay [6]. Moreover, the values for the composite z-score in assay [8] and in assay [9] were 1.37 and 0.246, respectively. Also, the results for the z-score in assay [7] and in assay [10] were 1.88 and 4.69 (inactive), respectively.

Regarding `O=C1O[C@@H](c2ccccc2)[C@@H](c2ccccc2)N2[C@@H](c3ccc(OCCO)cc3)[C@]3(C(=O)Nc4ccc(C#CC5(O)CCCCCC5)cc43)[C@@H](C(=O)O)[C@H]12`, the composite z-score came to 2.8 in assay [1]; 1.18 in [2]; 1.24 in assay [3]; 0.832 in assay [4]; 0.776 in assay [5]; 0.155 in assay [6]. Moreover, the results for the composite z-score in assay [8] and in assay [9] were 0.68 and 0.601, respectively. For the same molecule, the z-score in [7] is 0.741; in [10], -2.86 (inactive).

Consider `CC1CC/C=C\[C@H]2OC34C=CCN(C(C)(C)C)C(=O)[C@H]3N(CCCO)C(=O)[C@@H]4C2C(=O)O1` (stereo not given in full), for which the composite z-score in assay [1] was 0.441; in [2], -0.137; in assay [3] it was -0.441; in [4], -0.735; in assay [5], -0.404; in [6] it was -0.685. Besides, the composite z-score was -0.842 in assay [8] and -0.723 in assay [9]. The values for the z-score in assay [7] and in assay [10] were 0.0255 and 0.477 (inactive), respectively.
